This passage reports growth results from PubChem BioAssay (NCI).

About 83,000 compounds went through this panel and 20% of them were active in at least one assay; those are over-represented in the sample as a whole.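 48-hour exposure, single concentration, 96-well plates; percent growth endpoint where 0 means no net growth. Active: below 10.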 Activity calls are given as the source filed them.

One assay deals with NCI-H322M lung. The experiment in a line: NCI-60 one-dose screen, 48 h (100 = growth as untreated, 0 = no growth, -100 = all killed). As to conditions: 10 µM.
For `N=c1nc(N)ncn1-c1ccccc1`, the growth was 108% (inactive).
Same read-out and setting: then `COc1ccc(-c2nnc(-c3c(-c4ccccc4)nc4ncccn34)o2)cc1OC`, with 94.2% (inactive).
Same read-out and setting: the same measure for `Nc1ncn([C@@H]2O[C@H](CO)[C@@H](O)[C@H]2O)c(=O)n1`: 15.9% (inactive); for `CCOC(=O)CCC(NC(=O)c1ccc(N)cc1)C(=O)OCC` (stereo not drawn): 108% (inactive); for `CC(=O)N(C)c1ccc(Nc2ccc(Nc3ccc(N(C)C(C)=O)cc3)c3c2C(=O)c2ccccc2C3=O)cc1`: 75.4% (inactive).
Same read-out and setting: the same measure for `COc1ccc(-c2nc3sccn3c2-c2nc3c([nH]2)C(=O)c2ccccc2C3=O)cc1`: 108% (inactive); for `COc1ccc2c(c1)C(=O)c1c-2c(OCCN(C)C)nc2cc(OC)c(OC)cc12`: 57.2% (inactive); for `COc1cc(/C=C\c2cc(OC)c(OC)c(OC)c2)cc(NS(=O)(=O)c2ccc(Cl)cc2)c1OC`: 48.7% (inactive).
With `C=C(C(=O)c1ccccc1)C(NC(C)(C)C)c1ccccc1` (stereo not drawn), the growth is 98.6% (inactive).
On to `O=C1/C(=C/c2ccc(Cl)cc2)SC(=Nc2ccc(Cl)cc2)N1Cc1nc2ccccc2[nH]1`, for which the growth is 95.4% (inactive).
In the case of `CC12O[C@H](C[C@@H](OC(=O)c3ccccc3)[C@H]1O)n1c3ccccc3c3c4c(c5c6ccccc6n2c5c31)C(=O)NC4=O`, the growth is 83.1% (inactive).
Still for that read-out and setting: the same measure for `COc1ccc(Oc2nc(NC3CCCC3)nc(Sc3ccc(OC)cc3)n2)cc1`: 90.5% (inactive).
On the same count and under the same terms, the same measure for `COc1cc(-c2cc(/C=C/C(=O)c3ccc4c(c3)OCO4)[nH]n2)cc(OC)c1OC`: 54.2% (inactive); for `CCN(CC)CCOc1nc2cc(OC)c(OC)cc2c2c1-c1ccc(OC)cc1C2=O`: 83.9% (inactive); for `COc1ccc(-c2nc(-c3nc4cc(Cl)c(Cl)cc4[nH]3)c3ccccn23)cc1`: 48.4% (inactive).
Still for that read-out and setting: then `O=C1/C(=C\c2ccc(Cl)cc2)CN(C(=O)c2ccccc2)C/C1=C\c1ccc(Cl)cc1`, with 74.5% (inactive); and `Clc1cc2c(c(CSc3nc4ccccc4n4cccc34)c1)OCOC2`, with 83.2% (inactive).
As for `COc1cc(Cl)cc(-c2nn(-c3cccc(NC(=O)Nc4cc(C(F)(F)F)cc(C(F)(F)F)c4)c3)cc2-c2ccncc2)c1`, the growth was 11% (inactive).
Same read-out and setting: the same measure for `COc1ccc(OC)c(/C=C/c2nc(SCc3ccccc3)n(-c3ccc(Cl)cc3)n2)c1`: 82.9% (inactive).
On the same count and under the same terms, then `CC(=O)/C(=C/c1ccccc1)C(=O)CC(C)C`, with 116% (inactive); and `CC(=O)CSC(C)=O`, with 104% (inactive).
As for `CNc1ccc(CSc2ccc(C)cc2)cc1`, the growth was 88.9% (inactive).
The same measure, in the same setting: then `c1ccc(C(NC2CC3CCC2C3)c2ccccc2)cc1` (stereo not drawn), with 101% (inactive).
The same measure, in the same setting: the same measure for `COc1cc(-c2nn3c(/C=C4/C(=O)Nc5ccccc54)c(-c4ccc(C)cc4)nc3s2)cc(OC)c1OC`: 73.5% (inactive).
Same read-out and setting: then `COc1cc(NC(=O)CSc2nc3ccccc3c(=O)n2CCc2ccccc2)cc(OC)c1OC`, with 27.7% (inactive).
In the case of `CN(C)C(=S)N/N=C\C=N/NC(=S)N(C)C`, the growth is 48.9% (inactive).
Still for that read-out and setting: then `COc1cc2cc3c(nc2cc1OC)CCN3Cc1ccc(NC(=O)Nc2ccc(F)cc2F)cc1`, with 84.8% (inactive); and `O=C(N/N=C\c1cc(Cl)ccc1[N+](=O)[O-])c1ccco1`, with 126% (inactive).
Same read-out and setting: the same measure for `COc1ccc(Cl)cc1-n1nnc(-c2nc3ccccc3[nH]2)c1N`: 75% (inactive).
The same measure, in the same setting: the same measure for `COc1ccc(/C=C2/CN(C(=O)c3ccc(C)cc3)C/C(=C\c3ccc(OC)cc3)C2=O)cc1`: 90.2% (inactive); for `COc1ccc(Nc2ncnc3c2c(SC)nn3-c2ccccc2)cc1`: 82.4% (inactive); for `COc1ccc(-c2cc(/C=C3\C(=O)Nc4ccc(OC)cc43)[nH]n2)cc1`: 53.9% (inactive).
For the molecule `CC(=O)N1N=C(c2ccc(Cl)cc2)CC1c1sc(Cl)nc1Cl` (stereo not drawn), the growth is 62.9% (inactive).
On the same count and under the same terms, then `CN(C)c1ccc(-c2cc(-c3cccc(NS(C)(=O)=O)c3)nc(N)c2C#N)cc1`, with 21.1% (inactive); and `NC(=S)N=Nc1c(O)c2ccccc2c2ccccc12`, with 82.3% (inactive).
The same measure, in the same setting: then `O=[N+]([O-])c1ccc(Oc2cc(Cl)c(Cl)cc2Cl)c(C(F)(F)F)c1`, with 98.1% (inactive).
The same measure, in the same setting: then `O=C(CC(C(=O)c1ccccc1)N1CCOCC1)c1ccccc1` (stereo not drawn), with 109% (inactive).
For the molecule `COc1ccc(-c2nn(-c3cccc(NC(=O)Nc4cc(C(F)(F)F)cc(C(F)(F)F)c4)c3)cc2-c2ccncc2)cc1Cl`, the growth was 4.66% (active).
In the case of `COc1cc(/C=C/C(=O)c2ccc(Cl)cc2)ccc1OS(=O)(=O)c1ccc(C)cc1`, the growth is 96.7% (inactive).

For a further assay, the system named is HOP-62 NSCLC. Described as above. As to conditions: 10 µM.
Consider `N=c1nc(N)ncn1-c1ccccc1`, for which the growth is 92.9% (inactive).
On the same count and under the same terms, then `COc1ccc(-c2nnc(-c3c(-c4ccccc4)nc4ncccn34)o2)cc1OC`, with 84.6% (inactive); and `Nc1ncn([C@@H]2O[C@H](CO)[C@@H](O)[C@H]2O)c(=O)n1`, with 2.42% (active); and `CCOC(=O)CCC(NC(=O)c1ccc(N)cc1)C(=O)OCC` (stereo not drawn), with 96% (inactive).
`CC(=O)N(C)c1ccc(Nc2ccc(Nc3ccc(N(C)C(C)=O)cc3)c3c2C(=O)c2ccccc2C3=O)cc1`: the growth was 75.2% (inactive).
Same read-out and setting: the same measure for `COc1ccc(-c2nc3sccn3c2-c2nc3c([nH]2)C(=O)c2ccccc2C3=O)cc1`: 107% (inactive); for `COc1ccc2c(c1)C(=O)c1c-2c(OCCN(C)C)nc2cc(OC)c(OC)cc12`: 36.1% (inactive).
Consider `COc1cc(/C=C\c2cc(OC)c(OC)c(OC)c2)cc(NS(=O)(=O)c2ccc(Cl)cc2)c1OC`, for which the growth was 60.2% (inactive).
On the same count and under the same terms, the same measure for `C=C(C(=O)c1ccccc1)C(NC(C)(C)C)c1ccccc1` (stereo not drawn): 47.5% (inactive); for `O=C1/C(=C/c2ccc(Cl)cc2)SC(=Nc2ccc(Cl)cc2)N1Cc1nc2ccccc2[nH]1`: 68.6% (inactive); for `CC12O[C@H](C[C@@H](OC(=O)c3ccccc3)[C@H]1O)n1c3ccccc3c3c4c(c5c6ccccc6n2c5c31)C(=O)NC4=O`: 33.4% (inactive).
As to `COc1ccc(Oc2nc(NC3CCCC3)nc(Sc3ccc(OC)cc3)n2)cc1`, the growth is 75.7% (inactive).
On the same count and under the same terms, then `COc1cc(-c2cc(/C=C/C(=O)c3ccc4c(c3)OCO4)[nH]n2)cc(OC)c1OC`, with 48.7% (inactive); and `CCN(CC)CCOc1nc2cc(OC)c(OC)cc2c2c1-c1ccc(OC)cc1C2=O`, with 60.9% (inactive); and `COc1ccc(-c2nc(-c3nc4cc(Cl)c(Cl)cc4[nH]3)c3ccccn23)cc1`, with -11.7% (active).
The same measure, in the same setting: the same measure for `O=C1/C(=C\c2ccc(Cl)cc2)CN(C(=O)c2ccccc2)C/C1=C\c1ccc(Cl)cc1`: 23.2% (inactive); for `Clc1cc2c(c(CSc3nc4ccccc4n4cccc34)c1)OCOC2`: 88.2% (inactive).
As to `COc1cc(Cl)cc(-c2nn(-c3cccc(NC(=O)Nc4cc(C(F)(F)F)cc(C(F)(F)F)c4)c3)cc2-c2ccncc2)c1`, the growth was -41.1% (active).
On the same count and under the same terms, then `COc1ccc(OC)c(/C=C/c2nc(SCc3ccccc3)n(-c3ccc(Cl)cc3)n2)c1`, with 79.4% (inactive); and `CC(=O)/C(=C/c1ccccc1)C(=O)CC(C)C`, with 115% (inactive).
Same read-out and setting: the same measure for `CC(=O)CSC(C)=O`: 101% (inactive); for `CNc1ccc(CSc2ccc(C)cc2)cc1`: 90.4% (inactive).
Still for that read-out and setting: the same measure for `c1ccc(C(NC2CC3CCC2C3)c2ccccc2)cc1` (stereo not drawn): 97.2% (inactive); for `COc1cc(-c2nn3c(/C=C4/C(=O)Nc5ccccc54)c(-c4ccc(C)cc4)nc3s2)cc(OC)c1OC`: 79.5% (inactive).
As to `COc1cc(NC(=O)CSc2nc3ccccc3c(=O)n2CCc2ccccc2)cc(OC)c1OC`, the growth is 9.57% (active).
On the same count and under the same terms, the same measure for `CN(C)C(=S)N/N=C\C=N/NC(=S)N(C)C`: 92.9% (inactive); for `COc1cc2cc3c(nc2cc1OC)CCN3Cc1ccc(NC(=O)Nc2ccc(F)cc2F)cc1`: 105% (inactive).
`O=C(N/N=C\c1cc(Cl)ccc1[N+](=O)[O-])c1ccco1`: the growth is 110% (inactive).
The same measure, in the same setting: then `COc1ccc(Cl)cc1-n1nnc(-c2nc3ccccc3[nH]2)c1N`, with 37.3% (inactive); and `COc1ccc(/C=C2/CN(C(=O)c3ccc(C)cc3)C/C(=C\c3ccc(OC)cc3)C2=O)cc1`, with 89.7% (inactive); and `COc1ccc(Nc2ncnc3c2c(SC)nn3-c2ccccc2)cc1`, with 96.7% (inactive).
Regarding `COc1ccc(-c2cc(/C=C3\C(=O)Nc4ccc(OC)cc43)[nH]n2)cc1`, the growth is 50.7% (inactive).
On the same count and under the same terms, then `CC(=O)N1N=C(c2ccc(Cl)cc2)CC1c1sc(Cl)nc1Cl` (stereo not drawn), with 103% (inactive); and `CN(C)c1ccc(-c2cc(-c3cccc(NS(C)(=O)=O)c3)nc(N)c2C#N)cc1`, with 44.1% (inactive); and `NC(=S)N=Nc1c(O)c2ccccc2c2ccccc12`, with 29.8% (inactive).
Same read-out and setting: the same measure for `O=[N+]([O-])c1ccc(Oc2cc(Cl)c(Cl)cc2Cl)c(C(F)(F)F)c1`: 95.3% (inactive).
Still for that read-out and setting: the same measure for `O=C(CC(C(=O)c1ccccc1)N1CCOCC1)c1ccccc1` (stereo not drawn): 106% (inactive); for `COc1ccc(-c2nn(-c3cccc(NC(=O)Nc4cc(C(F)(F)F)cc(C(F)(F)F)c4)c3)cc2-c2ccncc2)cc1Cl`: 3.91% (active); for `COc1cc(/C=C/C(=O)c2ccc(Cl)cc2)ccc1OS(=O)(=O)c1ccc(C)cc1`: 95.1% (inactive).
